Compound activity deposited in PubChem by The Scripps Research Institute Molecular Screening Center.
hgDAF-12 ag – activates the H. glycines DAF-12 receptor ligand-binding domain; hit rate 1.8% among 370,000; HEK293 GAL4-hgDAF12 UAS-luciferase reporter, agonist luminescence; normalized to butyrate control; activation, % at 6.8 µM;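 active means activation above a cutoff set at the mean of all screened compounds plus 3 SD, cut at about 10% in these data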
DAX1 inh-1 – inhibitors of DAX1 repression of SF-1 activated StAR promoter. HEK293T StAR-luciferase reporter, SF-1/DAX-1 repression relief. inhibition, % at 6.8 µM. hit rate 1.1% among 370,000. AID 652010;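 active means inhibition above the mean over all tested compounds plus 3 SD, cut at about 3.6% in these data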;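 further: higher inhibition means more luminescence from relief of DAX-1 repression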
DAX1 inh-2 – inhibits human nuclear receptor DAX1; P51843; HEK293 Gal4-DAX1 luciferase reporter, luminescence; inhibition, % at 6.75 µM; hit rate 0.99% among 340,000; AID 504766;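 active means inhibition above the mean over all tested compounds plus 3 SD, cut at about 4.2% in these data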;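 further: inhibition shows as a rise in luminescence from relieved DAX1 repression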
Target sequence (P51843 207-470 limits assumed): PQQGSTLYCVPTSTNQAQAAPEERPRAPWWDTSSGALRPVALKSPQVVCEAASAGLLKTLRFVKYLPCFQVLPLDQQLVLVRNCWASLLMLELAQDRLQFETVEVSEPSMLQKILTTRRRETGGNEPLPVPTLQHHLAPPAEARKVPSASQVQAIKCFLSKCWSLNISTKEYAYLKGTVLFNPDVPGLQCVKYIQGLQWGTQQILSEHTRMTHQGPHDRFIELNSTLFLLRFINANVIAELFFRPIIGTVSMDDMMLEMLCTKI
hcDAF-12 act – activators of H. contortus DAF-12 nuclear receptor | hit rate 1.4% among 370,000 | HEK293 hcDAF-12 lit1-tk-luc reporter, luminescence; 0% DMSO, 100% Δ7-dafachronic acid | AID 652067 | activation, % at 6.8 µM;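 active means activation above the mean of all tested compounds plus 3 SD, cut at about 5.5% in these data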
ssDAF-12 act – activators of S. stercoralis DAF-12 nuclear receptor; HEK293 ssDAF-12/GRIP1 lit1-tk-luc reporter, luminescence; % of 3 µM dafachronic acid response; activation, % at 6.8 µM; hit rate 1% among 370,000;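 active means activation above the mean over all tested compounds plus 3 SD, cut at about 0.9% in these data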
SMARCA2 activ – activators of SMARCA2 function; MG213 cells, MMTV-luciferase reporter, dexamethasone, overnight; activation, % at 9.1 µM; hit rate 1% among 370,000; in the data active means activation above about 7.8%
Hits are given with their value; . = inactive; / = no result given. A selection: hits, their analogues and other compounds. The true share with any hit is near 4.8%.

SMILES	hgDAF-12 ag	DAX1 inh-1	DAX1 inh-2	hcDAF-12 act	ssDAF-12 act	SMARCA2 activ
COc1ccc(OC)c(C2=Nn3c(nnc3-c3cc(OC)c(OC)c(OC)c3)SC2)c1	.	.	.	.	.	.
COc1cc(C)ccc1OCc1cc(C(=O)NC(c2ccccn2)C(F)(F)F)no1 (stereo not drawn)	.	.	.	.	.	.
CCC1CCCCN1C(=O)c1ccc(OC2CCN(Cc3ccccn3)CC2)cc1 (stereo not drawn)	11.2	.	.	.	.	.
S=C1NC2=C(CCCC2=C2SCCCS2)C(c2ccccc2)N1 (stereo not drawn)	.	.	.	.	.	.
CC(=O)N/N=C(\C)CC(=O)Nc1ccc2c(c1)OCCO2	.	.	.	.	.	.
COC(=O)c1cccc(NC(=O)c2cnoc2C)c1	.	.	.	.	.	.
Cc1c(OCC(=O)N[C@@H](Cc2ccccc2)C(=O)O)ccc2c3c(c(=O)oc12)CCC3	.	.	.	.	.	.
CC(=O)c1cccc(OCC(=O)N(CCC2=CCCCC2)c2c(N)n(Cc3ccccc3)c(=O)[nH]c2=O)c1	.	.	4.3	.	.	.
CCCc1[nH][nH]c(=O)c1C(c1cccc(Cl)c1)C(C#N)C#N (stereo not drawn)	.	.	4.5	.	.	.
O=C(CSc1nc2c(oc3ccccc32)c(=O)n1CC1CCCO1)NCc1ccc(F)cc1 (stereo not drawn)	.	.	.	.	.	.
Cc1c(C(=O)N2CCC2(C)C(=O)O)oc2ccccc12 (stereo not drawn)	.	.	/	.	.	.
Nc1[nH]c(C(=O)c2ccccc2)c(-c2cccc3ccccc23)c1C(=O)c1c(-c2ccccc2)[nH]c2ccccc12	.	/	/	.	.	/
Cc1ccc(Cn2cc(CN3CC(N4CCN(CCO)CC4)CS3(=O)=O)nn2)cc1 (stereo not drawn)	.	4.2	/	.	.	.
Cc1ccc2c3c(c(SCC(=O)Nc4nonc4C)nc2c1)CCCC3	10.6	.	.	.	.	.
CCOC(=O)Cn1nc(C)n(-c2ccc(F)cc2)c1=O	.	.	.	.	.	.
CC1CCc2nc(NC(=O)CN3CCN(c4ccc(F)cc4)CC3)sc2C1 (stereo not drawn)	.	.	6.6	.	.	.
O=C(NCc1cccnc1)C(=O)NCC1OCCCN1S(=O)(=O)c1ccccc1 (stereo not drawn)	.	.	.	.	.	.
O=C(Nc1ccc(N2CCOCC2)c(Cl)c1)c1ccccc1F	.	3.7	.	.	.	.
CC1(C)CC(N=c2cc(-c3ccccc3)oc3ccc(Cl)cc23)CC(C)(C)N1	.	.	5.9	.	.	.
CC(C)(C)OC(=O)N1CCc2onc(-c3ccc(-n4cc(C5=CCCCC5)nn4)cc3)c2C1=O	.	.	/	.	.	.
CC(C)NC(=S)NC(=O)c1ccc(Cl)cc1Cl	.	.	.	5.7	.	.
COc1ccc(C(=O)NC=C2C(=O)OC(C)(C)OC2=O)cc1	.	.	.	.	.	.
O=C1NC[C@H](Cc2ccccc2)N(CC2CCN(CCC34CC5CC(CC(C5)C3)C4)CC2)C1=O	.	.	.	.	.	.
COc1ccc(C(C)=O)cc1COC(=O)Cc1n[nH]c(=O)c2ccccc12	.	.	5.3	.	.	.
CC(NCCc1ccc(S(N)(=O)=O)cc1)C(=O)NCCc1ccc(F)cc1 (stereo not drawn)	.	.	5.1	.	.	.
SMILES	hgDAF-12 ag	DAX1 inh-1	DAX1 inh-2	hcDAF-12 act	ssDAF-12 act	SMARCA2 activ
COc1ccc(NC(=O)Cc2cccs2)c(OC)c1	10	.	.	.	.	.
O=C(Nc1nc2ccc(F)cc2s1)c1ccc(N2CCCC2=O)cc1	.	4.2	.	.	.	.
Cc1cccc(Cn2cc(CN3CC(N(C)CCCOC(=O)c4cc5ccccc5o4)CS3(=O)=O)nn2)c1 (stereo not drawn)	.	.	/	.	.	.
O=S(=O)(c1cccs1)N1CN(Cc2ccco2)c2nc3ccccc3nc21	.	.	.	.	0.9	.
O=C(NCCc1ccc2c(c1)OCCO2)c1ccccc1F	12	.	.	.	.	.
COc1cccc(/C(O)=C/c2nc3ccc(C(=O)NCCc4cccc(C)c4)cc3[nH]c2=O)c1	.	.	.	.	1.1	.
CN(C)c1ncnc2c1C(c1ccccc1)C(C)(C)O2 (stereo not drawn)	.	.	.	.	.	.
S=C(N/N=C/c1ccc(Br)cc1)N1CCCCC1	.	.	6.7	.	1.2	.
O=C(Nc1cccc(C(F)(F)F)c1)c1csc(COCCO)n1	.	.	/	.	.	.
Cc1ccccc1/C=C1\OC(=O)c2ccccc21	.	.	.	.	.	.
Cc1ccc(C(=O)COC(=O)CNC(=O)c2ccc(N3C(=O)c4ccccc4C3=O)cc2)cc1C	.	.	.	.	.	.
O=C1c2ccccc2C(=O)C1c1ccncc1	.	4.0	.	5.6	.	.
O=C(OCC(=O)N1CCc2ccccc2C1)c1ccc(F)cc1Cl	11	.	.	.	.	.
N#CCCN(Cc1cccnc1)C(=S)Nc1ccccc1Cl	.	.	.	.	.	.
COc1cc2c(c(OC)c1OC)-c1ccc(NC(=O)c3ccccc3)c(=O)cc1[C@@H](NC(C)=O)CC2	.	.	.	.	.	.
COc1ccc(NC(=O)c2cccc(OC(F)F)c2)cc1Cl	11	.	.	.	.	.
Cc1ccc(OCC(=O)Nc2ccc(F)cc2)c([N+](=O)[O-])n1	.	.	7.0	.	.	.
CCOC(=O)COc1c(Br)cc(/C=C2\SC(=O)N(CC(=O)N3CCCC3)C2=O)cc1OC	.	.	4.7	.	.	.
CCN1C(=O)c2cccc3c(S(=O)(=O)N(C(C)=O)c4ccc(OC(C)=O)cc4)ccc1c23	.	.	.	.	.	.
CC(=O)Nc1ccccc1Oc1ccccc1	.	.	.	.	.	.
c1ccc2c(c1)CC(CN1CCNCC1)O2 (stereo not drawn)	.	.	.	.	.	.
CCn1c(=O)c(C(=O)CN2CCOCC2)c(N)n(Cc2ccccc2)c1=O	.	.	.	.	.	.
Nc1c(Cl)ncnc1N/N=C/c1ccccn1	.	.	/	.	.	.
O=Cc1c(C(=O)O)n(CC(=O)O)c2ccccc12	.	.	.	5.8	.	.
COc1cccc(NC(=O)CN(C)C(=O)c2cc(S(=O)(=O)N3CCCCC3)ccc2Cl)c1	.	4.2	.	.	.	.
O=C(Nc1cccc(S(=O)(=O)N2CCCCCC2)c1)c1cncc(Br)c1	.	.	.	.	.	.
CCOc1ccc(-n2nc3ccc(N)cc3n2)cc1	.	.	.	.	.	.
CN(C)C=Nc1ccc(Cl)c(Cl)c1	.	.	.	.	.	.
